# The whole screen tested about 5,500 compounds, of which about 2,000 (36%) were called active. About 18% were inconclusive and are not listed. The list shows a part of the results. Values without a mark were called inactive. Rule as the data show it: active = normalized growth mostly below about 0.91 (no sharp cut-off); inconclusive = no clear call, values can overlap the other calls; inactive = mostly above about 0.92.
# Experiment: chemical genetic growth profiling, strain panel (AID 1159580);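 also: tested at 20 µM; growth read once vehicle control cultures reached saturation at 30 °C; 1 = growth at the plate median or of vehicle wells; lower values mean less growth of the strain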
# Details: growth OD
# [1] = S. cerevisiae deletion strains, locus YAL013W, strain DEP1, active compounds read low
# [2] = S. cerevisiae deletion strains, locus YBR229C, strain ROT2, active compounds read low
# [3] = S. cerevisiae deletion strains, locus YCL061C, strain MRC1, active compounds read low
# [4] = S. cerevisiae deletion strains, locus YDL101C, strain DUN1, active compounds read low
# [5] = S. cerevisiae deletion strains, locus YDR150W, strain NUM1, active compounds read low
# [6] = S. cerevisiae deletion strains, locus YEL061C, strain CIN8, active compounds read low
# [7] = S. cerevisiae deletion strains, locus YGR078C, strain PAC10, active compounds read low
# [8] = S. cerevisiae deletion strains, locus YHR030C, strain SLT2, active compounds read low
# [9] = S. cerevisiae deletion strains, locus YHR087W, strain rtc3, active compounds read low
# [10] = S. cerevisiae deletion strains, locus YJR043C, strain POL32, active compounds read low
# [11] = S. cerevisiae deletion strains, locus YJR075W, strain HOC1, active compounds read low
# [12] = S. cerevisiae deletion strains, locus YLR039C, strain RIC1, active compounds read low
# [13] = S. cerevisiae deletion strains, locus YLR058C, strain SHM2 (second series), active compounds read low
# [14] = S. cerevisiae deletion strains, locus YLR085C, strain ARP6, active compounds read low
# [15] = S. cerevisiae deletion strains, locus YLR262C, strain YPT6, active compounds read low
# [16] = S. cerevisiae deletion strains, locus YML094W, strain GIM5, active compounds read low
# [17] = S. cerevisiae deletion strains, locus YMR219W, strain ESC1, active compounds read low
# [18] = S. cerevisiae deletion strains, locus YMR263W, strain SAP30, active compounds read low
# [19] = S. cerevisiae deletion strains, locus YMR307W, strain GAS1, active compounds read low
# [20] = S. cerevisiae deletion strains, locus YNL153C, strain GIM3, active compounds read low
# [21] = S. cerevisiae deletion strains, locus YNL298W, strain CLA4 (second series), active compounds read low
# [22] = S. cerevisiae deletion strains, locus YNL322C, strain KRE1, active compounds read low
# [23] = S. cerevisiae deletion strains, locus YNR030W, strain Alg12, active compounds read low
# [24] = S. cerevisiae deletion strains, locus YPL055C, strain LGE1, active compounds read low
# [25] = S. cerevisiae deletion strains, locus YPL241C, strain CIN2, active compounds read low
# [26] = S. cerevisiae deletion strains, locus YPR135W, strain CTF4, active compounds read low
# [27] = S. cerevisiae strains, strain wild type, active compounds read low
# [28] = S. cerevisiae deletion strains, locus YHR079C, strain IRE1, active compounds read low
# [29] = S. cerevisiae deletion strains, locus YJL095W, strain BCK1, active compounds read low
# [30] = S. cerevisiae deletion strains, locus YJR066W, strain TOR1, active compounds read low
# [31] = S. cerevisiae deletion strains, locus YLR113W, strain HOG1, active compounds read low
# [32] = S. cerevisiae deletion strains, locus YNL183C, strain NPR1, active compounds read low
# [33] = S. cerevisiae deletion strains, locus YOR231W, strain MKK1, active compounds read low
# [34] = S. cerevisiae deletion strains, locus YPL256C, strain CLN2, active compounds read low
smiles,measurement,setting,value
Cc1cc(=O)n2[nH]cc(C#N)c2n1,normalized growth,[1],1
same,normalized growth,[2],1
same,normalized growth,[3],1.02
same,normalized growth,[4],1.01
same,normalized growth,[5],1.04
same,normalized growth,[6],0.999
same,normalized growth,[7],1.01
same,normalized growth,[8],1.09
same,normalized growth,[9],1.01
same,normalized growth,[10],1.02
same,normalized growth,[11],0.995
same,normalized growth,"S. cerevisiae deletion strains, locus YKL190W, strain CNB1, active compounds read low",0.981
same,normalized growth,[12],1.01
same,normalized growth,[13],1
same,normalized growth,[14],1
same,normalized growth,[15],1.04
same,normalized growth,[16],0.995
same,normalized growth,[17],0.994
same,normalized growth,[18],1.04
same,normalized growth,[19],0.968
same,normalized growth,[20],1.02
same,normalized growth,[21],1.01
same,normalized growth,[22],1
same,normalized growth,[23],1.01
same,normalized growth,[24],1.06
same,normalized growth,[25],0.99
same,normalized growth,[26],1.09
same,normalized growth,[27],0.993
CSC(=CC(=O)c1ccc(Cl)cc1)SC,normalized growth,[1],0.884 (active)
same,normalized growth,[2],0.867 (active)
same,normalized growth,[3],0.848 (active)
same,normalized growth,[4],0.836 (active)
same,normalized growth,"S. cerevisiae deletion strains, locus YDL134C, strain PPH21, active compounds read low",0.747 (active)
same,normalized growth,[5],0.888
same,normalized growth,[6],0.74 (active)
same,normalized growth,[7],0.872 (active)
same,normalized growth,"S. cerevisiae deletion strains, locus YGR229C, strain SMI1, active compounds read low",0.884 (active)
same,normalized growth,[8],0.218 (active)
same,normalized growth,[9],0.829 (active)
same,normalized growth,"S. cerevisiae deletion strains, locus YJL187C, strain SWE1, active compounds read low",0.869 (active)
same,normalized growth,[10],0.874 (active)
same,normalized growth,[11],0.828 (active)
same,normalized growth,[12],0.421 (active)
same,normalized growth,[13],0.836 (active)
same,normalized growth,[14],0.394 (active)
same,normalized growth,[15],0.431 (active)
same,normalized growth,[16],0.79 (active)
same,normalized growth,[17],0.889 (active)
same,normalized growth,[18],0.874 (active)
same,normalized growth,[19],0.286 (active)
same,normalized growth,"S. cerevisiae deletion strains, locus YNL128W, strain TEP1, active compounds read low",0.888 (active)
same,normalized growth,[20],0.879 (active)
same,normalized growth,[21],0.645 (active)
same,normalized growth,[22],0.895 (active)
same,normalized growth,[23],0.765 (active)
same,normalized growth,[24],0.771 (active)
same,normalized growth,[25],0.685 (active)
same,normalized growth,[26],0.352 (active)
same,normalized growth,[27],0.811 (active)
COC1=C(O)C(=O)c2c(cc3oc(C(C)=O)c(O)c3c2O)C1=O,normalized growth,[8],0.986
same,normalized growth,[28],1.01
same,normalized growth,[29],1.03
same,normalized growth,[30],0.957
same,normalized growth,[31],1.04
same,normalized growth,[32],0.973
same,normalized growth,[33],0.999
same,normalized growth,[34],0.973
Cc1csc(NC(=O)Nc2ccc(C(F)(F)F)cc2)c1Cl,normalized growth,"S. cerevisiae deletion strains, locus YAR019C, strain CDC15, active compounds read low",0.958
same,normalized growth,"S. cerevisiae deletion strains, locus YBL105C, strain PKC1, active compounds read low",0.96
same,normalized growth,"S. cerevisiae deletion strains, locus YBR135W, strain CKS1, active compounds read low",0.948
same,normalized growth,"S. cerevisiae deletion strains, locus YBR136W, strain MEC1, active compounds read low",0.957
same,normalized growth,"S. cerevisiae deletion strains, locus YBR160W, strain CDC28, active compounds read low",0.943
same,normalized growth,"S. cerevisiae deletion strains, locus YDL017W, strain CDC7, active compounds read low",0.954
same,normalized growth,"S. cerevisiae deletion strains, locus YDL028C, strain MPS1, active compounds read low",0.962
same,normalized growth,[4],0.988
same,normalized growth,"S. cerevisiae deletion strains, locus YDL108W, strain KIN28, active compounds read low",0.948
same,normalized growth,"S. cerevisiae deletion strains, locus YDL132W, strain cdc53, active compounds read low",0.969
same,normalized growth,"S. cerevisiae deletion strains, locus YDL214C, strain PRR2, active compounds read low",0.836
same,normalized growth,"S. cerevisiae deletion strains, locus YDR052C, strain DBF4, active compounds read low",0.961
same,normalized growth,"S. cerevisiae deletion strains, locus YDR054C, strain cdc34, active compounds read low",0.949
same,normalized growth,"S. cerevisiae deletion strains, locus YDR226W, strain ADK1, active compounds read low",0.96
same,normalized growth,"S. cerevisiae deletion strains, locus YDR477W, strain SNF1, active compounds read low",0.905
same,normalized growth,"S. cerevisiae deletion strains, locus YER123W, strain YCK3, active compounds read low",0.802
same,normalized growth,"S. cerevisiae deletion strains, locus YER133W, strain GLC7, active compounds read low",0.897
same,normalized growth,"S. cerevisiae deletion strains, locus YFL009W, strain cdc4, active compounds read low",0.951
same,normalized growth,"S. cerevisiae deletion strains, locus YFL029C, strain CAK1, active compounds read low",0.946
same,normalized growth,"S. cerevisiae deletion strains, locus YFR003C, strain YPI1, active compounds read low",0.957
same,normalized growth,"S. cerevisiae deletion strains, locus YFR019W, strain FAB1, active compounds read low",0.884
same,normalized growth,"S. cerevisiae deletion strains, locus YFR028C, strain CDC14, active compounds read low",0.945
same,normalized growth,"S. cerevisiae deletion strains, locus YGR040W, strain KSS1, active compounds read low",0.892
same,normalized growth,"S. cerevisiae deletion strains, locus YGR052W, strain FMP48, active compounds read low",0.884
same,normalized growth,"S. cerevisiae deletion strains, locus YGR092W, strain DBF2, active compounds read low",0.861
same,normalized growth,[8],0.858
same,normalized growth,[28],0.815
same,normalized growth,"S. cerevisiae deletion strains, locus YHR082C, strain KSP1, active compounds read low",0.873
same,normalized growth,"S. cerevisiae deletion strains, locus YHR205W, strain SCH9, active compounds read low",0.78
same,normalized growth,"S. cerevisiae deletion strains, locus YIL147C, strain SLN1, active compounds read low",0.958
same,normalized growth,[29],0.832
same,normalized growth,"S. cerevisiae deletion strains, locus YJL128C, strain PBS2, active compounds read low",0.891
same,normalized growth,"S. cerevisiae deletion strains, locus YJL157C, strain FAR1, active compounds read low",0.849
same,normalized growth,"S. cerevisiae deletion strains, locus YJR016C, strain ILV3, active compounds read low",0.95
same,normalized growth,"S. cerevisiae deletion strains, locus YJR066W, strain TOR1 (second series), active compounds read low",0.854
same,normalized growth,[30],0.92
same,normalized growth,"S. cerevisiae deletion strains, locus YKL048C, strain ELM1, active compounds read low",0.892
same,normalized growth,"S. cerevisiae deletion strains, locus YKL067W, strain YNK1, active compounds read low",0.831
same,normalized growth,"S. cerevisiae deletion strains, locus YKL101W, strain HSL1, active compounds read low",0.831
same,normalized growth,"S. cerevisiae deletion strains, locus YKL193C, strain SDS22, active compounds read low",0.951
same,normalized growth,"S. cerevisiae deletion strains, locus YKL203C, strain TOR2, active compounds read low",0.957
same,normalized growth,[31],0.675 (active)
same,normalized growth,"S. cerevisiae deletion strains, locus YLR133W, strain CKI1, active compounds read low",0.823
same,normalized growth,"S. cerevisiae deletion strains, locus YLR403W, strain SFP1, active compounds read low",0.871
same,normalized growth,"S. cerevisiae deletion strains, locus YML070W, strain DAK1, active compounds read low",0.802
same,normalized growth,"S. cerevisiae deletion strains, locus YMR001C, strain CDC5, active compounds read low",0.954
same,normalized growth,"S. cerevisiae deletion strains, locus YMR205C, strain PFK2 (second series), active compounds read low",0.833
same,normalized growth,"S. cerevisiae deletion strains, locus YMR277W, strain FCP1, active compounds read low",0.966
same,normalized growth,"S. cerevisiae deletion strains, locus YNL006W, strain LST8, active compounds read low",0.968
same,normalized growth,"S. cerevisiae deletion strains, locus YNL020C, strain ARK1, active compounds read low",0.823
same,normalized growth,"S. cerevisiae deletion strains, locus YNL161W, strain CBK1, active compounds read low",0.957
same,normalized growth,[32],0.829
same,normalized growth,"S. cerevisiae deletion strains, locus YNL207W, strain RIO2, active compounds read low",0.945
same,normalized growth,"S. cerevisiae deletion strains, locus YNL222W, strain SSU72, active compounds read low",0.95
same,normalized growth,"S. cerevisiae deletion strains, locus YNL307C, strain MCK1 (second series), active compounds read low",0.84
same,normalized growth,"S. cerevisiae deletion strains, locus YOL078W, strain AVO1, active compounds read low",0.946
same,normalized growth,"S. cerevisiae deletion strains, locus YOL136C, strain PFK27, active compounds read low",0.801
same,normalized growth,"S. cerevisiae deletion strains, locus YOR061W, strain CKA2, active compounds read low",0.842
same,normalized growth,"S. cerevisiae deletion strains, locus YOR119C, strain RIO1, active compounds read low",0.942
same,normalized growth,[33],0.762
same,normalized growth,"S. cerevisiae deletion strains, locus YOR329C, strain SCD5, active compounds read low",0.962
same,normalized growth,"S. cerevisiae deletion strains, locus YPL031C, strain PHO85, active compounds read low",0.892
same,normalized growth,"S. cerevisiae deletion strains, locus YPL153C, strain RAD53, active compounds read low",0.88
same,normalized growth,"S. cerevisiae deletion strains, locus YPL204W, strain HRR25, active compounds read low",0.868
same,normalized growth,"S. cerevisiae deletion strains, locus YPL209C, strain IPL1, active compounds read low",0.946
same,normalized growth,[34],0.724 (active)
same,normalized growth,"S. cerevisiae deletion strains, locus YPR025C, strain CCL1, active compounds read low",0.966
same,normalized growth,"S. cerevisiae deletion strains, locus YPR106W, strain ISR1, active compounds read low",0.932
same,normalized growth,"S. cerevisiae deletion strains, locus YPR111W, strain DBF20, active compounds read low",0.927
same,normalized growth,"S. cerevisiae deletion strains, strain NNK1, active compounds read low",0.93
same,normalized growth,"S. cerevisiae deletion strains, strain TSCII, active compounds read low",0.945

# Reference: PubChem BioAssay AID1159580 (chemical genetic matrix, 2015)
